Consider five sequences from publication PMC8384837, “Expanding the binding specificity for RNA recognition by a PUF domain”.

Common to all, as to test: yeast three-hybrid, YBZ-1, SC-Leu-His + 0.5 mM 3-AT, 4 days
Conditions in all cases: tags: N-Gal4 AD-HA kept; label: inside an RPR1-promoter hybrid RNA with tandem MS2 sites; ssRNA

The target of one assay is PUM1 PUF domain R5-RST (Homo sapiens, UniProt Q14671 828-1176, C1007R;R1008S;Q1011T). The procedure, abridged: (§1)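 A centromeric plasmid in strain YBZ-1 co-expressed Pumilio-1 PUF domain libraries, randomized at the three base-contacting residues of each repeat, with matching RNA elements; the strain carries a LexA–MS2 coat fusion and a HIS3 reporter. After four days on SC-Leu (input) or SC-Leu-His + 0.5 mM 3-AT (selection), the repeat regions were PCR-amplified and Illumina-sequenced. The interaction score is the log change in variant frequency from input to selection, using log2 and a pseudocount of 1 where absent.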

A further assay concerns the target PUM1 PUF domain R3-SHG (Homo sapiens, UniProt Q14671 828-1176, C935S;R936H;Q939G). The procedure, abridged: as §1
A further assay concerns the target T1, PUM1 PUF domain R6-NWV (Homo sapiens, UniProt Q14671 828-1176, Y1044W;Q1047V).
T1 sequence: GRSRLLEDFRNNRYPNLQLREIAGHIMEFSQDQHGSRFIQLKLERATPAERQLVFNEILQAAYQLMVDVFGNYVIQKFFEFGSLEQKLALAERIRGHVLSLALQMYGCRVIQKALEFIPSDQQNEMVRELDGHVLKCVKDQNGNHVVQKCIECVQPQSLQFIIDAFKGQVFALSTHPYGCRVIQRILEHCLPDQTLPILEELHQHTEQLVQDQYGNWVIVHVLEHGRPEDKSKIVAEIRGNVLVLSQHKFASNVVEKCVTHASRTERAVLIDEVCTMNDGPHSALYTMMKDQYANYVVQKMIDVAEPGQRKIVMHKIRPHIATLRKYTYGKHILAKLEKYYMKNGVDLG
The procedure, abridged: as §1

A further assay has as its target PUM1 PUF domain R1-TRR (Homo sapiens, UniProt Q14671 828-1176, S863T;Q867R). The procedure, abridged:
as §1

For “GGCUAGAACUAGUGGAUCCCCCGGCGCCCGGCGGCUCGAGCCCGGGUAAGUGUCAAUAGUCUGCAUGCCGCCGGGCGCCAUGCCUGCAGGUCGACUCUAGAAAACAUG”, in the assay with PUM1 PUF domain R5-RST, the binding signal is 2.91 log2 enrichment (interaction score).

Take “GGCUAGAACUAGUGGAUCCCCCGGCGCCCGGCGGCUCGAGCCCGGGUAAGUGUAAUUAGUCUGCAUGCCGCCGGGCGCCAUGCCUGCAGGUCGACUCUAGAAAACAUG”: the binding signal with PUM1 PUF domain R3-SHG is 0.72 log2 enrichment (interaction score).

As to “GGCUAGAACUAGUGGAUCCCCCGGCGCCCGGCGGCUCGAGCCCGGGUAAGUGUAAGUAGUCUGCAUGCCGCCGGGCGCCAUGCCUGCAGGUCGACUCUAGAAAACAUG”, in the assay with PUM1 PUF domain R3-SHG, the binding signal was 2.83 log2 enrichment (interaction score).

As for “GGCUAGAACUAGUGGAUCCCCCGGCGCCCGGCGGCUCGAGCCCGGGUAAGUGAAAAUAGUCUGCAUGCCGCCGGGCGCCAUGCCUGCAGGUCGACUCUAGAAAACAUG”, in the assay with PUM1 PUF domain R6-NWV, the binding signal was 3.35 log2 enrichment (interaction score).

In the case of “GGCUAGAACUAGUGGAUCCCCCGGCGCCCGGCGGCUCGAGCCCGGGUAAGUGUAAAUCGUCUGCAUGCCGCCGGGCGCCAUGCCUGCAGGUCGACUCUAGAAAACAUG”, the binding signal with PUM1 PUF domain R1-TRR was 4.23 log2 enrichment (interaction score).
